Compounds without any hit were thinned out: in the full panel of roughly 79,000, 15% have a hit. A number with no mark means an inactive call. The source made the active and inactive calls. Cut-off read from the data, not from the text of the source: active = growth inhibition above about 70%; inactive = the rest.
Assay: NCI Yeast Anticancer Drug Screen. Data for the mlh1 strain (AID 171);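 note: 0% = growth of vehicle-treated control cultures of the same strain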
Details: S. cerevisiae mlh1 strain growth inhibition, active compounds read high
Method: Growth inhibition of yeast strains with defined genetic alterations is measured as a screen for potential anti-cancer activity. Selected strains with alterations in DNA damage repair or cell cycle control were exposed to compounds and growth inhibition was measured relative to vehicle treated controls. The strain used in this assay is mlh1

SMILES	growth inhibition (at 1.2 µM) [%]	growth inhibition (at 3.7 µM)	growth inhibition (at 11.0 µM)	growth inhibition (at 33.0 µM)	growth inhibition (at 100.0 µM)
CCC(C)COC(=O)c1ccc(N=Cc2ccc(C=Nc3ccc(C(=O)OCC(C)CC)cc3)cc2)cc1 (stereo not given)	0	3%	2%	10%	19%
Cn1c(=O)c(-c2ccccc2)c(N=[N+]=[N-])c2ccccc21	1	3%	43%	92% (active)	88% (active)
c1ccc2c(c1)Oc1cccc3cccc-2c13	7	15%	14%	31%	52%
CC(C)(CN1CCCCC1)C(=O)CC(SCCS(=O)(=O)O)c1ccc(Br)cc1 (stereo not given)	3	6%	17%	26%	52%
O=C(c1ccc(Cl)cc1)C1OC12C(=O)Nc1ccccc12 (stereo not given)	8	99% (active)	99% (active)	99% (active)	99% (active)
CCOP(=O)(OCC)C(Cc1ccccc1)N=C(c1ccccc1)c1ccccc1 (stereo not given)	1	0%	5%	90% (active)	98% (active)
CC/C(=C(\c1ccccc1)c1ccc(OCCN(C)C)cc1)c1ccccc1	-3	0%	82% (active)	97% (active)	97% (active)
CCCCCCCCCCC1CCC(=O)O1 (stereo not given)	-2	0%	0%	10%	99% (active)
